About 79,000 compounds went through this panel and 15% of them were active in at least one assay; those are over-represented in the sample as a whole. Active and inactive are the calls of the source. Rule as the data show it: active = growth inhibition above about 70%; inactive = the rest.
Assay: NCI Yeast Anticancer Drug Screen. Data for the CLN2oe strain (AID 163);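 also: 0% = growth of vehicle-only control cultures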
Details: S. cerevisiae CLN2oe strain, stronger effect = higher value
Protocol: Growth inhibition of yeast strains with defined genetic alterations is measured as a screen for potential anti-cancer activity. Selected strains with alterations in DNA damage repair or cell cycle control were exposed to compounds and growth inhibition was measured relative to vehicle treated controls. The strain used in this assay is CLN2oe

Measured: growth inhibition

Cc1cc(S(=O)(=O)Nc2nnc3cnc4ccccc4n23)c(S)cc1Cl
inactive: at 1.2 µM 3% | at 3.7 µM 3% | at 11.0 µM 16% | at 33.0 µM 24% | at 100.0 µM 44%

CC(C)(C)[Si](C)(C)OCC1CCC(n2cnc3c(NC(=O)c4ccccc4)ncnc32)O1 (stereo not given)
inactive: at 1.2 µM -2% | at 3.7 µM 0% | at 11.0 µM 5% | at 33.0 µM -1% | at 100.0 µM -4%

O=Cc1ccc2c(c1)C(=O)c1ccccc1C2=O
inactive: at 1.2 µM -3% | at 3.7 µM -1% | at 11.0 µM 13% | at 33.0 µM 25% | at 100.0 µM 22%

NC1CCCCC1N.Nc1c(N=Nc2ccc(-c3ccc(N=Nc4cc(S(=O)(=O)[O-])c5ccccc5c4N)cc3)cc2)cc(S(=O)(=O)[O-])c2ccccc12.[OH3+].[OH3+].[Pt+4]
inactive: at 1.2 µM 1% | at 3.7 µM -1% | at 11.0 µM 22% | at 100.0 µM 63%
active: at 33.0 µM 89%

COc1ccc(N=CN(C)C)c(C)c1
active: at 33.0 µM 84% | at 100.0 µM 93%
inactive: at 1.2 µM -28% | at 3.7 µM -34% | at 11.0 µM -10%

O=C1/C(=C/c2ccccc2)CCCC1CN1CCCCC1 (stereo not given)
active: at 33.0 µM 80% | at 100.0 µM 83%
inactive: at 1.2 µM 40% | at 3.7 µM 59% | at 11.0 µM 67%

C[Si](C)(C)/C=C/CCNC(C#N)c1ccccc1 (stereo not given)
active: at 100.0 µM 93%
inactive: at 1.2 µM 3% | at 3.7 µM 10% | at 11.0 µM 52% | at 33.0 µM 42%

O=C1Nc2ccc(Br)cc2C1=Nc1ccc2c(c1)OCO2
inactive: at 1.2 µM 13% | at 3.7 µM 15% | at 11.0 µM 16% | at 33.0 µM 17% | at 100.0 µM 21%
